Screening data deposited in PubChem BioAssay by National Center for Advancing Translational Sciences (NCATS).
Pf growth 48h = Primary qHTS for delayed death inhibitors of the malarial parasite plastid, 48 hour incubation; P. falciparum luciferase growth in erythrocytes, 48 h; Potency, µM (top dose mostly 28.7 µM), without a hit: at the top dose activity change, negative = inhibition, hits mostly inhibitors; actives 5.9% (n = 310,000); further: on the % scale 0 is the no-effect control and ±100 the full control effect
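Growth was read as firefly luciferase luminescence after a 48 h, 37 C, 5% CO2 exposure of compounds to reporter-bearing P. falciparum cultures (0.1% parasitemia, 2% hematocrit final) in Albumax-supplemented RPMI 1640.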
NS1 inh = qHTS Assay for Inhibitors of Influenza NS1 Protein Function; Potency, µM (series often up to 46.1 µM), without a hit: top-dose activity, positive = more growth; actives 0.4% (n = 270,000); calls by dose curve; further: actives are rising curves; nearly all actives have a fitted effect of over 50% in size
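Growth recovery, yeast-based: influenza A NS1 expressed in S. cerevisiae causes slow growth, and suppressors are detected by OD600. The parent strain without NS1 is used as positive control.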
Vaccinia Venus = qHTS for Stage-Specific Inhibitors of Vaccinia Orthopoxvirus: Venus Reporter Primary qHTS; Vaccinia virus Venus reporter expression, fluorescence; Potency, µM (titrated, usually from 36.5 µM), for the others: top-dose activity change, negative = inhibition, actives largely listed as inhibitors; actives 0.46% (n = 330,000); AID 720580, 2013; calls by dose curve; tested in A549 cells; further: on the % scale 0 is the no-effect control and ±100 the full control effect; nearly all actives have a fitted effect of over 30% in size
VACV mCherry inh = qHTS for Stage-Specific Inhibitors of Vaccinia Orthopoxvirus: mCherry Reporter Primary qHTS; Potency, µM (top dose mostly 36.5 µM), without a hit: top-dose activity change, negative = inhibition, usual class: inhibitors; AID 720579, 2013; actives 0.63% (n = 310,000); Vaccinia virus mCherry reporter infection, fluorescence; calls by dose curve; tested in A549 cells; further: on the % scale 0 is the no-effect control and ±100 the full control effect; nearly all actives have a fitted effect of over 35% in size
Pf growth 96h = Primary qHTS for delayed death inhibitors of the malarial parasite plastid, 96 hour incubation | P. falciparum luciferase reporter growth, 96 h | Potency, µM (titrated, usually from 28.7 µM), for the others: at the top dose activity change, negative = inhibition, most hits filed as inhibitors | actives 6.9% (n = 320,000); further: on the % scale 0 is the no-effect control and ±100 the full control effect
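P. falciparum expressing integrated firefly luciferase, in erythrocytes at 2% hematocrit, 0.05% parasitemia, incubated with compounds 96 h at 37 C, 5% CO2. Growth inhibition read as loss of luminescence; two-generation exposure targets delayed-death apicoplast inhibitors.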
HCV inhibitor = qHTS Assay for Inhibitors of Hepatitis C Virus (HCV). actives 3.4% (n = 340,000). Potency, µM (doses to about 41.8 µM), for inactives: at the top dose activity change, negative = inhibition, actives largely listed as inhibitors. Huh7.5.1 HCVcc-Cre infection, luciferase reporter, 44 h. AID 651820, 2012; further: on the % scale 0 is the no-effect control and ±100 the full control effect
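Reporter virus HCVcc-Cre (~0.5 moi) infects cells exposed to compound; seeding density 1,000 cells/well with 4 h settling beforehand. Luminescence, 15 sec read, taken 44 h post-infection following a 15 min RT substrate incubation.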
The depositor's hits bear a star; i = inactive; ? = inconclusive; nt = not tested or not shown. Rows were chosen to be rich in hits. Some 11% of all compounds tested hit in one or more screens of this group. Unless noted, the call rests on the fitted dose curve; in most records, active means well fitted inhibition curve with a large enough effect; inconclusive means small, poorly fitted or top-dose-only effect, or another doubt; inactive means no such curve, though single readings can be large or run the other way. Potency means the concentration at half of the fitted maximal effect.

SMILES | Pf growth 48h | NS1 inh | Vaccinia Venus | VACV mCherry inh | Pf growth 96h | HCV inhibitor
Cc1cnc(CN(C)C(=O)c2cc(COc3c(F)cccc3F)on2)[nH]1 | 4.1µM* | 2% | -13% | i | -27% | -12%
COc1ccc(CN([C@H](C)CO)S(=O)(=O)N(Cc2ccccc2)[C@H](CO)C(C)C)cc1 | ? | nt | -24% | i | ? | ?
COc1ccc(-c2oc3ccc(-c4ccc(OC)nc4)cc3c2C#CC2(O)CCCCC2)cc1 | ? | 17% | -26% | i | 5.9µM* | ?
O=C(CCl)Nc1cccc(-c2cnc3ccccc3n2)c1 | 1µM* | -74% | ? | 11µM* | nt | ?
Cc1c(NC(=O)CN2C(=O)c3ccc([N+](=O)[O-])cc3C2=O)c(=O)n(-c2ccccc2)n1C | 31% | 0% | 2% | 4% | 27% | 16%
COc1ccccc1N1CCN(C(=O)c2oc3ccccc3c2NC(=O)C(C)Oc2ccccc2)CC1 (configuration not stated) | nt | nt | 5% | -2% | nt | nt
COc1cc(/C=N/NC(=O)c2ccncc2)ccc1OCCN1CCCCC1 | 16% | 0% | -4% | -2% | 27% | 15%
Cc1ccnc2c(O)cccc12 | nt | nt | 5% | -12% | nt | nt
COc1ccc(NC(=O)COc2ccc(N(C)S(=O)(=O)c3ccc(Cl)cc3)cc2)cc1 | 12µM* | nt | nt | nt | ? | 11µM*
COc1ccc(OC)c(NC(=O)CSc2nc(C)cs2)c1 | 0% | -7% | -10% | 0% | nt | 25µM*
Cn1c(=O)n(CCC(=O)O)c2ccccc21 | ? | -2% | -18% | -21% | ? | 16%
CC1CCN(C(=O)COC(=O)Cn2cnc3c2c(=O)n(C)c(=O)n3C)CC1 | -9% | nt | nt | nt | 23% | 21%
CC(C)C(c1nnnn1C1CCCC1)N1CCCCC1 (configuration not stated) | nt | 11% | 9% | -2% | 15µM* | 24%
CCN(CC)CCCn1c(C)cc2c(c1=O)C(c1ccc(OC)c(OC)c1OC)C(C#N)=C(N)O2 (configuration not stated) | ? | -6% | -12% | i | 0.93µM* | 12%
Cc1cc(N2CCN(Cc3cn(C)nc3-c3cccc(Cl)c3)CC2)cc(C)n1 | ? | 2% | -28% | -30% | ? | 7.1µM*
O=C(Nc1ccc(C(=O)NCCCN2CCCCC2)cc1)C1=CSCCO1 | 22% | -5% | nt | nt | ? | 2%
COc1cc2nc(SCc3ccc(Cl)cc3Cl)n(Cc3cccs3)c(=N)c2cc1OC | ? | ? | nt | nt | 13µM* | ?
COc1cc(CNc2nc(C)c([N+](=O)[O-])c(C)c2C#N)cc(OC)c1OC | 6% | -4% | -15% | -4% | ? | 6.3µM*
O=CC(Cl)P(=O)(N1CCCCC1)N1CCCCC1 (configuration not stated) | ? | -8% | -9% | i | ? | -4%
CN1CCC(N(C)C(=O)COc2ccc(S(=O)(=O)N3CCOCC3)cc2)CC1 | 2% | nt | nt | nt | 0% | 9%
Cc1ccc(-c2csc(=Nc3ccccc3)n2CCCO)cc1 | nt | nt | -13% | -18% | nt | nt
O=C(NNc1nc(=O)c2cccnc2s1)c1ccccc1O | ? | nt | -2% | -7% | 8% | 3.2µM*
Cc1cc(C)c(NC(=O)CNC(=O)COC(=O)C2CCN(c3ccc(C(F)(F)F)cn3)CC2)c(C)c1 | 19% | -16% | -2% | -8% | 26% | 2%
CCOC(=O)[C@]12CCC=C1N(Cc1ccco1)C(=O)[C@H](CC(=O)N1CCN(C(=O)C3CC3)CC1)C2 | nt | nt | 3% | -3% | nt | nt
